In PubChem BioAssay AID940 (Emory University Molecular Libraries Screening Center, 2007):
Several values for one entry are separate records, joined by “and”; a condition that tells them apart may be missing. Equal entries are not always repeated. Out of some 260,000 compounds screened, about 2,200 (0.85%) were called active. This is one part of a sample in which actives are shown more often than they occur.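 The calls were made as follows: active = compounds whose cAMP rise, as percent of the full-agonist control response, exceeds 60; inactive = the rest.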 Where a structure was tested more than once in an assay, its records may differ in their call.

molecular target: Prostaglandin E2 receptor EP2 subtype (Homo sapiens) (UniProt P43116); assay: EP2 receptor modulators, cAMP readout, primary screen, cell-based, HTRF cAMP, PGE2 stimulation (AID 940); conditions: EP2-expressing cells, cAMP HTRF FRET, PGE2 co-stimulation; at 25 µM; stronger effect = higher value;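 also: rat C6 glioma line stably carrying human EP2 under a CMV promoter; the protocol text gives 20 µM as final concentration; 100% = response of wells given 1 µM PGE2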
Sequence (P43116 whole entry, looked up): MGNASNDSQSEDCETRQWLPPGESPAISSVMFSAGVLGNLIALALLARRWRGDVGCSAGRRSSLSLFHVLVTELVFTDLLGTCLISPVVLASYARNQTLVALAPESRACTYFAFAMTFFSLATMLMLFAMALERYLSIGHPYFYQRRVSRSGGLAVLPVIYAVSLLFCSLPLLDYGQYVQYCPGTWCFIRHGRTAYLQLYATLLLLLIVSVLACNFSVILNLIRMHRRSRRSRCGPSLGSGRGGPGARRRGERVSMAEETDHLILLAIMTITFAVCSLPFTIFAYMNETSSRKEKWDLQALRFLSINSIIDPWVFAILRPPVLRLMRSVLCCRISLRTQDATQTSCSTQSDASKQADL

| Compound | induction |
| --- | --- |
| CC(C)Cc1nc(Cl)c(C#N)c2c1CCC2 | 6.62% (inactive) |
| Cc1cc(C)nc(Nc2cc([N+](=O)[O-])ccc2C)n1 | -8.66% (inactive) |
| Cc1ccccc1-c1n[nH]c(=S)n1C | 25.6% (inactive) |
| CC(C)(C)OC(=O)N1CCC[C@H]1C(=O)c1nc2ccccc2s1 | 19.4% (inactive) |
| Cc1nn2c(NCc3cccnc3)c3c(nc2c1-c1cccs1)CCC3 | -40.8% (inactive) |
| Cc1ccc(CN(Cc2cc3c(C)ccc(C)c3[nH]c2=O)Cc2nnnn2C2CCCC2)cc1 | 38.9% (inactive) |
| NC(=O)COc1ccc(C23CC4CC(CC(C4)C2)C3)cc1 | 87.8% (active) |
| CCCC(=O)Nc1ncnc2c1ncn2C1O[C@@H]2COP(=O)(O)O[C@H]2[C@H]1OC(=O)CCC (some centres undefined) | 107% (active) |
| O=[N+]([O-])c1ccc(Sc2nc3c(c(C(F)(F)F)n2)CCCC3)nc1 | 34.3% (inactive) |
| Cc1occc1-c1nn(C2CCN(S(=O)(=O)N(C)C)CC2)c(=O)o1 | -53% (inactive) |
| CN(C(=O)CSc1nc(C2CC2)nc2ccccc12)c1nc(-c2ccccc2)cs1 | 0.29% (inactive) |
| Cc1ccc(C2(O)CCN(Cc3cccc(OCc4ccccn4)c3)CC2)cc1 | -1.87% (inactive) |
| CCc1nc(C)ccc1OCC(=O)N(CC)CC | 8.52% (inactive) |
| O=C(N1CCC(n2nnc3ccccc3c2=O)CC1)C1(c2ccccc2)CCCC1 | -7.6% (inactive) |
| CC1(C)CCCC2(C)C3C1[C@@H](O)C2(C)C[C@H]3O (some centres undefined) | 15.3% (inactive) |
| CC1CCN(c2nc3c(c(=O)[nH]2)CCN(Cc2cn(CC(=O)O)c4ccccc24)C3)CC1 | -3.4% (inactive) |
| COc1ccc(NCc2nnc(SCC(=O)Nc3ccc(C)cc3)n2C)cc1 | 8.87% (inactive) |
| Cc1ccc(NC(=S)N(Cc2ccco2)C(C)c2cccs2)cc1 (centres undefined) | 44.2% (inactive) |
| CCn1c(CSc2nc(C)cc(C)n2)nnc1SCC(=O)Nc1cccc(C(F)(F)F)c1 | -10.6% (inactive) |
| CCC(c1nnnn1C(C)(C)CC)N(Cc1cccs1)Cc1cc2ccc(C)c(C)c2[nH]c1=O (centres undefined) | 48.5% (inactive) |
| COc1cccc(/C(O)=C2/C(=O)C(=O)NC2c2cccs2)c1 (centres undefined) | 4.28% (inactive) |
| CCC(=O)Oc1cccc(C(=O)Nc2ccc(-c3nnc(-c4ccco4)o3)cc2)c1 | -19% (inactive) |
| Cc1cccc(Cn2c(SCCO)nc3c2c(=O)n(C)c(=O)n3C)c1 | 25.1% (inactive) |

| Compound | induction |
| --- | --- |
| O=C(Nc1ccccc1F)c1ccccc1-c1ccccc1 | 33.6% (inactive) |
| CC(C)N(C(=O)CSc1nc(COc2ccccc2)nc2ccccc12)C(C)C | 60.5% (active) and 78.3% (active) |
| CCc1cc(-c2n[nH]c(=S)n2CC(C)C)cs1 | -1.28% (inactive) |
| CSc1ncnc2sc(C)c(C)c12 | 68.5% (active) |
| Cc1ccc2cc(CN(Cc3ccccc3)C(c3nnnn3C3CCCCC3)C(C)C)c(=O)[nH]c2c1C (centres undefined) | 45.6% (inactive) |
| Fc1ccc(CSc2nnc(-c3cc4c(s3)-c3ccccc3CC4)o2)cc1 | 1.98% (inactive) |
| C=CCNC(=O)[C@H]1C=CCN1S(=O)(=O)c1ccc(F)cc1 | -8.27% (inactive) |
| C=CCNC(=O)CSc1nc(-c2ccc(OC)cc2)cc(C(F)(F)F)n1 | -95.2% (inactive) |
| CNc1ncnc2c1ncn2[C@@H]1O[C@H](CO)[C@H](O)C1O (some centres undefined) | 15.2% (inactive) |
| c1ccc(C(c2nnnn2Cc2ccc3c(c2)OCO3)N2CCN(C3CCCCC3)CC2)cc1 (centres undefined) | -64.5% (inactive) |
| O=C(CN1CCCCC1)N1c2ccccc2Sc2ccc(C(F)(F)F)cc21 | 66.5% (active) |
| CC1(C)Cc2c(C#N)c(SCc3nc4ccccc4[nH]3)nc(N3CCOCC3)c2CO1 | -21.7% (inactive) |
| COc1ccc2c(c1)C(C)=CC(C)(C)N2C(=O)Nc1ccccc1 | 43% (inactive) |
| CC(=O)c1ccc2c(ccc3ccccc32)c1 | -39.4% (inactive) |
| COc1ccc2[nH]cc(CCNC(=O)C3CCN(c4nc5ccccc5n4C)CC3)c2c1 | -102% (inactive) |
| C=C(C)CC(Nc1ccc(C)cc1)c1ccco1 (centres undefined) | 61.3% (active) |
| O=C(CSc1nnc2c(n1)[nH]c1ccc(F)cc12)Nc1cccc2ccccc12 | -43.9% (inactive) |
| COC(=O)CSc1nc(C2CC2)nc2ccccc12 | 4.21% (inactive) |
| CSc1nc2nc(-c3cccc(C(F)(F)F)c3)ccn2n1 | 27.7% (inactive) |
| COc1cccc(NC(=O)C(C#N)Cc2cccnc2)c1 (centres undefined) | 2.36% (inactive) |
| COC(=O)c1sccc1NC(=O)COc1ccc(Cl)cc1 | 61.7% (active) |
| Cn1c(=O)[nH]c(=O)c2c1nc(NCCCO)n2Cc1cccc2ccccc12 | 22% (inactive) |
| CC1(C(=O)N(CC(=O)NCc2ccc(F)cc2)C2CCCC2)CC(=O)N=C2C=CC=CN21 (centres undefined) | -9.59% (inactive) |

| Compound | induction |
| --- | --- |
| CC1CCN(c2nc3c(c(=O)[nH]c(=O)n3C)n2CCCc2ccccc2)CC1 | 57.4% (inactive) and 67% (active) |
| COc1ccc(C2CC(c3cccs3)=Nc3ccccc3S2)cc1OC (centres undefined) | 61.9% (active) |
| O=C(COc1ccc(Cl)cc1)Nc1ccccc1CO | -10.2% (inactive) |
| Cc1cc2c(cc3c(=O)n(CC(=O)N(Cc4ccncc4)C4CC4)nc(C)n32)s1 | 41.2% (inactive) |
| CCCCCn1c(SCCC(C)C)nc2c1c(=O)[nH]c(=O)n2C | 69.2% (active) |
| COc1cc(OC)cc(OCC(O)Cn2c(C)nc3ccccc32)c1 (centres undefined) | -45% (inactive) |
| Cc1ccc(CN(Cc2cc3cc4c(cc3[nH]c2=O)OCCO4)Cc2nnnn2C2CCCC2)cc1 | 2.08% (inactive) |
| COc1cccc(-c2nc3cc(C)ccc3o2)c1 | 3.47% (inactive) |
| CN(C(=O)C1CCCCC1)c1nc(-c2ccc(Cl)cc2)cs1 | -0.87% (inactive) |
| Cc1nc(S(=O)(=O)c2ccc(Cl)cc2)c(N2CCCCC2)o1 | -42.2% (inactive) |
| COC(=O)C1=C(C)N(C)C(C)=C(C(=O)OC)C1c1cccc(Br)c1 | 66.5% (active) |
| O=C(NCCc1ccco1)c1nn(Cc2ccccc2)c(=O)c2ccccc12 | 44.9% (inactive) |
| CCN1CCCC1CN(Cc1cc2cc(OC)c(OC)cc2[nH]c1=O)C(=O)Nc1ccccc1Cl (centres undefined) | -41.6% (inactive) |
| COc1ccc(OC)c(CC(=O)N2CCC(c3ccc4c(c3)OCO4)CC2)c1 | -2.54% (inactive) |
| CCN(CC)c1nc2c(c(=O)n(C)c(=O)n2C)n1Cc1ccc(C)cc1 | -126% (inactive) |
| O=c1c2ccccc2c(-c2ccccc2)nn1Cc1ccccc1 | 66.7% (active) |
| CC(C(=O)N1CCC(n2nc(-c3ccco3)ccc2=O)CC1)c1ccccc1 (centres undefined) | -23.1% (inactive) |
| CN1CC(c2ccccc2)C2(CCN(Cc3ccccc3)CC2)C1 (centres undefined) | -9.74% (inactive) |
| Cc1cc(C)c2[nH]c(=O)c(CN(Cc3ccco3)C(c3nnnn3C3CCCCC3)C(C)C)cc2c1 (centres undefined) | 25.3% (inactive) |
| COC(=O)c1sc2[nH]c(=S)n(N)c(=O)c2c1C | 78.1% (active) |
| Cc1cccc2cc(CN(Cc3cccs3)C(c3nnnn3C3CCCC3)C(C)C)c(=O)[nH]c12 (centres undefined) | 63.3% (active) and 74.3% (active) |
| CCC(C)NC(=O)CSc1nc2cc3c(cc2cc1C#N)OCCO3 (centres undefined) | 33.9% (inactive) |
| CC(C)NC(=S)N1CCN(C(c2ccccc2)c2ccccc2)CC1 | 21.2% (inactive) |

| Compound | induction |
| --- | --- |
| CC1=CC(C)(C)N(C(=O)CSc2nccn2C)c2cc(C)ccc21 | 43.9% (inactive) |
| COc1ccc2c(c1)C(C)=CC(C)(C)N2C(=O)CNCc1ccc2c(c1)OCO2 | 62.2% (active) |
| COc1ccc(N2CCN(C(c3ccccc3)c3nnnn3Cc3cccs3)CC2)cc1 (centres undefined) | 21.1% (inactive) |
| COc1ccc(-c2ccc(SCC(=O)N3c4ccccc4CCc4ccccc43)nn2)cc1OC | 28.9% (inactive) |
| COc1nc(C)c(CC(=O)Nc2ccc3[nH]c4c(c3c2)CCCC4)c(OC)n1 | -85% (inactive) |
| CNC(=S)N(Cc1ccccc1)Cc1cc2cccc(C)c2[nH]c1=O | -48.1% (inactive) |
| c1ccc(C(c2nnnn2C2CCCCC2)N2CCc3ccccc3C2)cc1 (centres undefined) | 68.5% (active) |
| Cc1ccc2cc(C(c3nnnn3C3CCCC3)N3CCC(C)CC3)c(=O)[nH]c2c1C (centres undefined) | -2.6% (inactive) |
| O=C(c1ccn[nH]1)N1CCn2cc(C(F)(F)F)nc2C1 | -3.08% (inactive) |
| Cc1sc2ncnc(Sc3nc4ccccc4s3)c2c1C | 17.8% (inactive) |
| CCn1cc(S(=O)(=O)N2CCC(CCc3ccc(C(=O)O)cc3)CC2)c(C)n1 | -33.1% (inactive) |
| COc1cc(C#N)ccc1OCc1nc(-c2ccccc2)no1 | -64.5% (inactive) |
| O=C(COC(=O)c1cccc(Br)c1)Nc1cccc2c1C(=O)c1ccccc1C2=O | -14.5% (inactive) |
| Cc1occc1-c1nnc(SCC(=O)Nc2ccc3c(c2)OCO3)n1Cc1ccco1 | 25.1% (inactive) |
| O=c1c2ccccc2c(-c2ccc(F)cc2)nn1-c1ccc(C(F)(F)F)cc1 | 47% (inactive) |
| COc1ccccc1Cc1nnc(NC(=O)c2cnc(SC)nc2)s1 | -0.63% (inactive) |
| O=c1[nH]c2ccc(S(=O)(=O)N3CCCC(c4ccccc4)C3)cc2[nH]1 (centres undefined) | -114% (inactive) |
| COCCCn1c(SCC(=O)Nc2cc(Cl)ccc2OC)nc2sc3c(c2c1=O)CCC3 | -5.26% (inactive) |
| O=C(CSc1nc2ccccc2c(=O)n1Cc1ccco1)Nc1ccccc1Cl | 67.4% (active) |
| CCCCCCn1c(SCC(=O)c2ccccc2)nc2c1c(=O)[nH]c(=O)n2C | -0.64% (inactive) |
